This is an account of results in PubChem BioAssay AID624483 (NMMLSC, 2012).

Each structure is given as a SMILES string. The campaign covered roughly 360,000 compounds. About 11,000 (3.1%) were called active. About 2% were inconclusive and are not listed. Cut-off read from the data, not from the text of the source: active = fluorescence intensity above about 16000; inconclusive = no clear call, values can overlap the other calls; inactive = below that. The full list was thinned out, with actives kept by preference.

A short description of this assay: counter-screen for toxin protease inhibitors: compound fluorescence, primary screen, artefact control for toxin protease inhibitor project, biochemical, multiplex microsphere, HTS (AID 624483). The settings on record: compound autofluorescence counterscreen, microsphere flow cytometry; stronger effect = higher value. On the technique in general: Counterscreens check selectivity or assay interference.
For the compound `O=C(O)c1ccc(N/N=C/c2cn(-c3ccccc3)nc2-c2cccs2)cc1`, the fluorescence intensity was 3970 (inactive).

Consider `Cc1cc2ccccn2c1C(=O)c1cccc(S(=O)(=O)N2CCOCC2)c1`, for which the fluorescence intensity was 4300 (inactive).

`C=CCOc1ccccc1/C=N/NC(=O)Cc1ccccc1`: the fluorescence intensity was 4140 (inactive).

As to `COC(=O)c1nc(NC(=O)c2ccc(Cl)cc2)n[nH]1`, the fluorescence intensity was 12500 (inactive).

For `O=C(NCCc1ccccc1)c1cccc(NC(=O)c2ccccc2)c1`, the fluorescence intensity was 3070 (inactive).

As to `CCN(CC)C(=O)CSc1nc2ccccc2o1`, the fluorescence intensity is 2780 (inactive).

As for `NC(Cc1ccccc1)c1csc(Nc2cc(Oc3ccccc3)ncn2)n1` (stereo not given), the fluorescence intensity is 3760 (inactive).

As to `NC(=O)c1sc2nc3c(c(-c4ccccc4)c2c1N)CCC3`, the fluorescence intensity is 24800 (active).

Regarding `NC(=O)CSc1nnc(NC(=O)c2ccc(Br)o2)s1`, the fluorescence intensity was 5930 (inactive).

Take `O=C(Nc1nnc(Cc2ccccc2)s1)c1cnccn1`: the fluorescence intensity was 3990 (inactive).

Take `CCOC(=O)c1cc(C)nc(S(C)(=O)=O)c1C#N`: the fluorescence intensity is 6150 (inactive).

On to `COc1cccc(-c2cc3nc(NCCOc4ccccc4Cl)n(C)c(=O)c3s2)c1`, for which the fluorescence intensity is 3580 (inactive).

For `CS(=O)(=O)/C(C#N)=C/c1cccn1S(=O)(=O)c1ccc([N+](=O)[O-])cc1`, the fluorescence intensity is 5100 (inactive).

`Cc1ccc(S(=O)(=O)NC(C)C(=O)Nc2ccccc2C(=O)N2CCCC2)cc1` (stereo not given): the fluorescence intensity was 3260 (inactive).

In the case of `Cc1cc(C)c(S(=O)(=O)NCC2CCC(C(=O)NCc3ccc4c(c3)OCO4)CC2)c(C)c1` (stereo not given), the fluorescence intensity is 8390 (inactive).

For `Cc1ccccc1N1CCN(S(=O)(=O)c2ccc3ccccc3c2)CC1`, the fluorescence intensity is 4580 (inactive).

Take `COc1ccc(C2/C=C\CN(S(=O)(=O)c3cccs3)CC(=O)N2Cc2ccc(F)cc2)cc1` (stereo not given): the fluorescence intensity is 3100 (inactive).

Turning to `COc1ccc(CC(N)c2csc(NC(=O)NC(c3ccccc3)c3ccccc3)n2)cc1` (stereo not given), the fluorescence intensity was 3610 (inactive).

Take `O=C(O)C(=Cc1ccccc1[N+](=O)[O-])c1ccccc1`: the fluorescence intensity was 3020 (inactive).

On to `CC(C)(C)N1C(=O)c2c(C(=O)OCc3ccccc3)[nH]c(-c3ccccc3)c2C1=O`, for which the fluorescence intensity was 5800 (inactive).

For the compound `O=C(O)C1CCCCC1C(=O)Nc1ccc(Cl)cc1` (stereo not given), the fluorescence intensity is 25300 (active).

For `CCOc1ccc(C(=O)Nc2ccc(S(=O)(=O)Nc3cc(C)on3)cc2)cc1`, the fluorescence intensity is 3660 (inactive).

Take `O=C(CC1NCCNC1=O)Nc1cc(Cl)cc(Cl)c1` (stereo not given): the fluorescence intensity was 7460 (inactive).

Take `O=C(c1ccccc1)c1cc(-c2ccccn2)c(N2CCOCC2)s1`: the fluorescence intensity is 25300 (active).

For `N=C1c2ccccc2-c2ccccc21`, the fluorescence intensity was 3590 (inactive).

In the case of `Cc1ccc(-n2c(CNc3ccc(F)cc3)nnc2SCC(=O)N2CCOCC2)cc1`, the fluorescence intensity is 4740 (inactive).

As to `CCNC(=O)C1(C)CCN(C(=O)c2ccccc2)C1` (stereo not given), the fluorescence intensity is 3880 (inactive).

As for `O=C(C1CC(=O)N(C2CCCCC2)C1)N1CCN(c2ccccc2)CC1` (stereo not given), the fluorescence intensity is 5000 (inactive).

As for `COc1ccc2c(c1)C(C)=CC(C)(C)N2C(=O)CNCc1ccc2c(c1)OCO2`, the fluorescence intensity is 21400 (active).

With `NS(=O)(=O)c1ccc(NC2=CC(c3ccc(F)cc3)N(c3ccc(S(N)(=O)=O)cc3)C2=O)cc1` (stereo not given), the fluorescence intensity was 4340 (inactive).

Regarding `COC(=O)c1cnn2c(C(F)(F)F)cc(-c3ccco3)nc12`, the fluorescence intensity is 4440 (inactive).

In the case of `COC(=O)c1ccc2nc(-c3cccc(Br)c3)c(Cc3ccccc3C(F)(F)F)n2c1`, the fluorescence intensity was 5960 (inactive).

Take `Cc1ccc(C(=O)Nc2sc(Cc3ccc4c(c3)OCO4)c(C)c2C(N)=O)cc1`: the fluorescence intensity was 5510 (inactive).

For `Cc1c(Br)cc(C(=O)N2CCCCCC2)c(C)c1C`, the fluorescence intensity was 4200 (inactive).

In the case of `CSc1nnc(-c2ccncc2)n1CCCN1CCCC1=O`, the fluorescence intensity was 16700 (active).

Consider `O=C(COc1ccccc1F)Nc1nc(-c2ccccn2)cs1`, for which the fluorescence intensity was 3790 (inactive).

As for `Cn1cc(CCC(=O)NCc2ccc3c(c2)OCO3)c2ccccc21`, the fluorescence intensity is 22500 (active).

On to `Cc1nnsc1C(=O)Nc1cccc(Cl)c1C`, for which the fluorescence intensity was 4480 (inactive).

As for `CC(C)N1CCC(=NNc2ccc([N+](=O)[O-])cc2S(=O)(=O)N2CCOCC2)CC1`, the fluorescence intensity is 3480 (inactive).

Turning to `COCCNC(=O)CSc1nc2c(n1-c1ccccc1)CCCC2`, the fluorescence intensity is 3860 (inactive).

For `CCOC(=O)NNc1cc(C(F)(F)F)ccn1`, the fluorescence intensity is 3590 (inactive).

Consider `Cc1ccc(C(=O)Nc2ncccc2C)cc1S(=O)(=O)N1CCOCC1`, for which the fluorescence intensity was 5280 (inactive).

For `COc1ccc(NC(=O)C2=C(C)NC(=O)NC2c2ccccc2[N+](=O)[O-])cc1` (stereo not given), the fluorescence intensity is 4060 (inactive).

For the compound `CCCC(C)n1[nH]c(=O)c2c1NC(=O)CSC2c1ccc(OC)c(OC)c1` (stereo not given), the fluorescence intensity is 20600 (active).

With `COc1cc(Cn2c3ccc(NC(=O)CC(C)c4ccccc4)cc3c(=O)n2C)ccc1F` (stereo not given), the fluorescence intensity was 3950 (inactive).

For the compound `CC1CCC(NS(=O)(=O)c2ccc3c(c2)n(C)c(=O)c(=O)n3C)CC1` (stereo not given), the fluorescence intensity is 22600 (active).

For `CN1CCN(C(=O)c2ccc(-c3cc4nc(NCc5cccnc5)n(C)c(=O)c4s3)cc2)CC1`, the fluorescence intensity was 3940 (inactive).

In the case of `O=C(NC1CCN(C(=S)Nc2ccc(Cl)cc2)CC1)C1CCCCC1`, the fluorescence intensity was 3100 (inactive).

For `COC(=O)c1cccc(NC(=O)CSc2nc(C)cc(=O)[nH]2)c1`, the fluorescence intensity is 19300 (active).

As for `CCN(Cc1nc2ccccc2c(=O)[nH]1)Cc1cc(=O)oc2cc(C)c(C)cc12`, the fluorescence intensity is 22700 (active).

Consider `Nc1nc2c(ncn2[C@@H]2O[C@H](CNCc3ccc(OCCCN4CCOCC4)cc3)[C@@H](O)[C@H]2O)c(=O)[nH]1`, for which the fluorescence intensity is 6030 (inactive).

In the case of `CCc1nc2c(OCc3ccc(F)c(F)c3)cccn2c1N(C)C(=O)c1ccco1`, the fluorescence intensity was 3900 (inactive).

In the case of `COc1cc(C=C(OC(C)=O)c2ccc3c(c2)OCO3)cc(OC)c1OC`, the fluorescence intensity is 6370 (inactive).

`CC(=O)Nc1cc(-c2ccc(N3CCN(C)CC3)cc2)cn2c(-c3cccc(C(=O)N(C)C)c3)cnc12`: the fluorescence intensity was 2910 (inactive).

Take `COc1cccc(Cn2cc(/C=N/NC(=O)c3cc(O)cc(O)c3)c3ccccc32)c1`: the fluorescence intensity was 5960 (inactive).

As for `S=c1[nH]nc(CSCc2ccc(Cl)cc2Cl)n1-c1ccccc1`, the fluorescence intensity is 22300 (active).

In the case of `O=C(CNC(=O)c1cc2c(s1)CCC2)Nc1ccccc1Br`, the fluorescence intensity is 24100 (active).

In the case of `Cc1ccccc1-c1ccc(Nc2ccc(C(=O)N3CCOCC3)cc2)nn1`, the fluorescence intensity is 16400 (active).

For the compound `CC(C)(C)SCCSC1=CC(=O)CC(c2ccccc2)C1` (stereo not given), the fluorescence intensity is 3630 (inactive).

For the compound `COC(=O)c1ccc(CSc2nncn2C)cc1`, the fluorescence intensity was 11000 (inactive).
